# Most compounds without a hit are left out; they make up all but 1.8% or so of the library.
# PABP polyA inh = PABP-poly(A) binding inhibition; PABP-poly(A) RNA binding, fluorescence polarization; calls only at 35 µM; hit rate 1% among 290,000;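 also: calls also rest on retests at 20 µM and on dose response follow-up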
# eIF4H FP inh = inhibitors of RNA binding by human eIF4H. Q15056. eIF4H fluorescence polarization binding assay. inhibition, % at 35 µM. hit rate 0.94% among 290,000. AID 2012;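 also: calls also rest on retests at 20 µM and on dose response follow-up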
# MEX-5 binding = C. elegans MEX-5 TCR-2 RNA binding activity. activity score (negative = inhibition of binding), % at 10 µM. MEX-5/FITC-TCR2 RNA binding, fluorescence polarization; hits give low values. hit rate 0.38% among 300,000. AID 1832;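 active = inhibition past about -25% in most replicates, and total fluorescence under double the plate's negative control median, limit read from the data; inconclusive = replicates evenly split on the limit, or fluorescence at least double controls; inactive = too little inhibition in most replicates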
# PABP1 MLLE inh = inhibitors of microRNA-mediated deadenylation, human PABP1 MLLE binding; GST-MLLE / FITC-PAM2 fluorescence polarization; inhibition, % at 20 µM; hit rate 0.36% among 360,000; AID 588489; in the data active = inhibition above about 35%, passing the limit was not always enough
# EBV gp42 block = inhibitors of Epstein-Barr virus glycoprotein 42. Q1HVG2. Fluorescence polarization binding assay, mP read-out. inhibition, % (tested at 21.74 µM). hit rate 0.42% among 220,000. AID 1085; in the data active = inhibition above about 50%
# A number is an active result; . = inactive; ? = inconclusive; / = no result shown; + = active, no number; ! = not confirmed by another sample. Unless noted, no rule for the calls is given here.
SMILES,PABP polyA inh,eIF4H FP inh,MEX-5 binding,PABP1 MLLE inh,EBV gp42 block
Nc1nnnn1/N=C/c1cc(Cl)ccc1O,.,.,.,49,/
Cc1cc(C)cc(-n2c(C)cc(/C=N\NC(=O)COc3cccc4cccnc34)c2C)c1,.,.,.,.,.
CN(Cc1ccccc1)C(=O)c1[nH]cnc1C(=O)N[C@@H](CCCCNC(=O)OC(C)(C)C)C(=O)OC(C)(C)C,+,84,.,.,.
O=C(c1ccc(CNS(=O)(=O)c2ccc(F)cc2)cc1)N1CCCCCC1,/,/,/,.,/
Cc1ccc(N2C(=S)NC3c4cc(Cl)ccc4OC2(C)C3C(=O)N(C)C)cc1 (stereo not drawn),.,.,/,44,.
CCOC(=O)CC(=O)CSc1nc(-c2ccc3c(c2)OCO3)cc(C(F)(F)F)c1C#N,+,?,.,.,.
O=C(N/N=C/c1ccc(OCc2ccccc2)cc1)c1ccncc1,.,.,.,.,.
CC(C)N(Cc1ccccc1)C(=S)NC(=O)C1(C)CC1(Cl)Cl (stereo not drawn),.,.,.,.,.
Cc1cc(S(=O)(=O)c2ccc(Cl)cc2)nc(S(=O)(=O)c2ccc(Cl)cc2)c1C#N,/,/,/,.,/
COc1nc(-c2ccccc2)cc(-c2ccccc2)n1,+,+,.,.,.
Cc1cc(C)cc(CSCC(=O)NN=C2CCCCCC2)c1,.,.,.,.,.
CCOC1=C2[C@@H](CN(S(=O)(=O)c3ccc(C)cc3)[C@H]2c2cccs2)[C@H]2C(=O)N(c3ccccc3)C(=O)[C@H]2C1,/,/,/,.,/
O=C(/C=C/c1ccc(N2CCC(c3ccccc3)=N2)cc1)c1ccccc1,.,?,.,/,53
O=C(NC(=S)Nc1ccc2c(c1)C(=O)c1ccccc1C2=O)c1ccc(F)cc1,+,.,.,/,.
Cc1cccnc1NC(=S)NC(=O)c1cccs1,.,.,.,39,.
O=S(=O)(Nc1cc2nc3ccccc3nc2n1Cc1ccccc1)c1ccc(Cl)cc1,.,.,.,.,121
N#C/C(=C(/O)CSc1ncn[nH]1)c1nc2ccccc2[nH]1,+,.,.,.,.
CCC(C(=O)O)N1C(=O)/C(=C/c2cccn2C)SC1=S (stereo not drawn),.,?,/,.,.
O=C(O)C(=O)/C(=C\c1ccccc1)c1ccc2ccccc2n1,.,.,.,.,.
COCCNC(=O)C1(C)CCCN(C(=O)c2cccc(Cl)c2)C1 (stereo not drawn),/,/,/,.,/
O=C(O)CC(C(=O)O)N1C(=O)/C(=C/C=C/c2ccco2)SC1=S (stereo not drawn),+,99.9,-65.6,.,.
Cc1ccccc1S(=O)(=O)NNC(=O)C(=O)NNc1ccccn1,.,.,-25.6,.,.
CCC(CC)C(=O)N(C)c1c(C)nc2c(OCCC3CCCCC3)cccn12,/,/,/,.,/
COc1ccc2nc(-n3c(O)c(C4=c5ccccc5=NC4=O)[nH]c3=S)sc2c1,+,62,.,.,115
O=C(O)C(=O)/C(=C\c1cccc2ccccc12)c1ccc2ccccc2n1,+,67.0,-39.7,.,.
SMILES,PABP polyA inh,eIF4H FP inh,MEX-5 binding,PABP1 MLLE inh,EBV gp42 block
CCCNC(=O)C1(C)CCCN(Cc2ccc(-c3ccccc3)o2)C1 (stereo not drawn),/,/,/,.,/
Oc1ccc(O)c(Cc2nc3ccccc3s2)c1,+,82.4,.,.,.
COc1cc(C(=O)NC(=S)NNC(=O)c2cnccn2)cc(OC)c1OC,.,.,-47,.,.
CCOC(=O)c1c2c3c(cccc3n(C)c1=O)C(=O)c1ccccc1-2,.,.,?,62,/
O=C(Cc1ccc(NC(=O)C2CCN(C(=O)CCc3ccccc3)CC2)cc1)Nc1ccc(C(=O)N2CCOCC2)cc1,/,/,/,.,/
N#CCC(N)=C(C#N)C#N,.,?,-38,.,.
CC1CCCN(C(=O)/C(=C/c2ccco2)NC(=O)c2ccccc2)C1 (stereo not drawn),.,.,.,.,/
CCOC(=O)C1(C)CCN1C(=O)c1ccc(F)c(Cl)c1 (stereo not drawn),/,/,/,.,/
CC(C)c1ccc(NC(=O)C2Cc3c(-c4ccc(Cl)cc4)ccnc3O2)cc1 (stereo not drawn),/,/,/,.,/
Cc1c(Cl)cnn1CC(=O)NC1C(=O)N2C(C(=O)O)=C(CSc3nnnn3C)CSC12 (stereo not drawn),.,.,.,.,.
C[C@H](CO)N1C[C@H](C)[C@@H](CN(C)Cc2cccc(F)c2)Oc2cc(-c3cccc(C#N)c3)ccc2S1(=O)=O,/,/,/,.,/
CCSCc1nnc(SCC(=O)Nc2nc3ccccc3s2)n1C,+,3.0,.,.,.
C#Cc1cccc(N2C(=O)C3C4C=CC(C3C2=O)C2C(=O)N(c3cccc(C#C)c3)C(=O)C42)c1 (stereo not drawn),/,/,/,.,/
CCOC1(OCC)N=C(N)C2(C#N)C(c3ccc(NC(C)=O)cc3)C12C#N (stereo not drawn),.,.,-27,.,.
c1cc(-c2ccc(N3CCOCC3)cc2)n2cnnc2c1,/,/,/,.,/
C[C@H](CO)N1C[C@H](C)[C@@H](CN(C)C(=O)c2cc(-c3ccccc3)on2)OCc2cn(nn2)CCCC1=O,/,/,/,.,/
